“And” between values parts separate entries of the source, which are not always exact repeats. Equal entries are not always repeated. Screen size: about 360,000 compounds; about 1,600 (0.44%) were called active.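 The calls were made as follows: active = every replicate showing at least 50% inhibition; inconclusive = mean inhibition at least 50% but not in every replicate; inactive = the rest.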 Only a selection was taken, and actives are over-represented in it overall. The source holds several records for some structures; these can differ, active in one and inactive in another.

Sequence of DNA repair protein RAD52 homolog (Homo sapiens) (P43351 whole entry, looked up): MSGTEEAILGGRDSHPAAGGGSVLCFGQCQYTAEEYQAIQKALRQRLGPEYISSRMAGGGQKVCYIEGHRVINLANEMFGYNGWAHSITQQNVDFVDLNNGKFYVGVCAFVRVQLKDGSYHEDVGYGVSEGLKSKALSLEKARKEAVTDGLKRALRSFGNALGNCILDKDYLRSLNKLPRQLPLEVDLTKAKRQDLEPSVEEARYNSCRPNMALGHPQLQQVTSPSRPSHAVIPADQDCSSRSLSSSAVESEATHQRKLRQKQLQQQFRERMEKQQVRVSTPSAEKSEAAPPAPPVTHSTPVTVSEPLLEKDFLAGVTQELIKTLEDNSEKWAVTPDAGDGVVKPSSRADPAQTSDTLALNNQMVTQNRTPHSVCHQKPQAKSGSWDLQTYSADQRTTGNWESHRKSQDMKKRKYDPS

The experiment has as its target DNA repair protein RAD52 homolog (Homo sapiens) (UniProt P43351). Put plainly: blockers of RAD52 strand annealing activity – biochemical, FRET, single point, set 2, primary screen (AID 651710). To be noted: recombinant RAD52 DNA annealing, FRET fluorescence; at 18.7 µM; stronger effect = higher value.
The term inhibition denotes the relative decrease from the control value, in per cent. As for `COc1ccc(S(=O)(=O)Nc2ccc3c(c2)C(=O)N([C@H](C)CO)C[C@@H](C)[C@H](CN(C)Cc2ccccc2)O3)cc1`, the inhibition is 12.7% (inactive).
For the compound `CN(C)CC(=O)Nc1ccc2c(c1)[C@@H]1C[C@H](CC(=O)NCc3ccc(-c4ccccc4)cc3)O[C@@H](CO)[C@@H]1O2`, the inhibition is 43.1% (inactive).
For `CC(C)NC(=O)N(C)C[C@H]1Oc2ccc(N(C)C)cc2C(=O)N([C@@H](C)CO)C[C@H]1C` the value was -18.9% (inactive); for `O=C(NC[C@H]1CC[C@H]2[C@H](CN2Cc2cccc(Cl)c2)O1)C1CC1`, -6.18% (inactive); for `C[C@@H](O)C#Cc1ccc([C@H]2[C@@H](CO)N3CCCCN(CC4CC4)C[C@@H]23)cc1`, -24.5% (inactive).
Regarding `O=C(/C=C/c1ccc(Cl)cc1)Nc1ccc(Br)cn1`, the inhibition is -0.893% (inactive).
For `O=C(C1CCCCC1)N1C[C@@H]2N[C@H](C1)C2c1ccc(-c2cccc(F)c2)cc1` (stereo partly specified), the inhibition was 61% (active) and 30.9% (inactive).
The same measure for `COc1ccccc1S(=O)(=O)N1C[C@@H]2N[C@H](C1)C2c1ccc(-c2cccc(C)c2)cc1` (stereo partly specified): 56.8% (active) and 37.8% (inactive); for `C[C@@H]1CN([C@@H](C)CO)C(=O)Cc2cc(NC(=O)Nc3ccc4c(c3)OCO4)ccc2O[C@H]1CN(C)S(=O)(=O)c1ccccc1`: 2.34% (inactive); for `CO[C@H]1CN(C)C(=O)c2ccc(NC(=O)Nc3ccc(F)cc3)cc2OC[C@@H](C)NC[C@H]1C`: -5.12% (inactive).
Consider `COc1ccccc1C#Cc1ccc([C@@H]2[C@H](CO)N3CCCCN(C(=O)C4CC4)C[C@@H]23)cc1`, for which the inhibition was 38.4% (inactive).
For `CCOCCCNC(=S)Nc1ccc2nc(N3CCN(CC)CC3)cc(C)c2c1` the value was 61% (active); for `CO[C@H]1CN(C)C(=O)c2cc(NC(=O)NC(C)C)ccc2OC[C@H](C)N(C(=O)CN(C)C)C[C@H]1C`, -12.8% (inactive).
On to `N#Cc1cccc(-c2ccc(C3[C@@H]4CN(C(=O)C5CCC5)C[C@H]3N4)cc2)c1` (stereo partly specified), for which the inhibition was -9.39% (inactive) and 14.7% (inactive).
On to `CC=Cc1ccc2n(c1=O)C[C@@H]1[C@@H](CO)[C@H](C(=O)N(C)C)[C@H]2N1CCc1ccccc1` (mixture of isomers), for which the inhibition is -10.1% (inactive).
The same measure for `O=C1c2ccccc2-c2ncnc3c(N4CCOCC4)cc(N4CCOCC4)c1c23`: 3.29% (inactive); for `O=C(/C=C/c1cn(-c2ccccc2)nc1-c1ccc2c(c1)OCCO2)NCCCN1CCOCC1`: 50.5% (active).
For `O=C(NCCN1CCOCC1)c1ccc2c(c1)N(Cc1cccc(Cl)c1)C(=O)c1ccccc1S2(=O)=O` the value was -15.4% (inactive); for `CC(=O)N(C)C[C@H]1Oc2ncc(C#CC3(O)CCCC3)cc2C(=O)N([C@@H](C)CO)C[C@@H]1C`, 9.64% (inactive).
The same measure for `O=C(Nc1ccccc1F)N[C@@H]1CC[C@H](CC(=O)N2CCCCC2)O[C@H]1CO`: -11.7% (inactive).
Regarding `O=C(Cc1ccccc1)N1CC[C@@H]2[C@H](CO)Nc3ccc(-c4ccccc4)cc3[C@@H]21`, the inhibition is -10.7% (inactive).
The same measure for `C[C@H]1CN([C@@H](C)CO)C(=O)c2cccc(NC(=O)C3CCOCC3)c2O[C@@H]1CN(C)C(=O)Nc1cccc2ccccc12`: 6.23% (inactive); for `Cc1occc1C(=O)N/N=C/c1ccc(-c2cccc([N+](=O)[O-])c2)o1`: -14% (inactive); for `O=C(Nc1ccccc1)[C@@H]1[C@@H](CO)[C@@H]2Cn3c(cccc3=O)[C@@H]2N1C(=O)C1CC1`: 2.14% (inactive).
The same measure for `CN1CCN(C2Cc3ccc(Cl)cc3Sc3ccc(F)cc32)CC1` (stereo unspecified): 54.5% (active).
Consider `O=C(C[C@H]1CC[C@@H](NC(=O)c2ccc(F)cc2)[C@@H](CO)O1)NCc1ccncn1`, for which the inhibition is -0.457% (inactive).
With `N#C[C@@H]1[C@H](c2ccccc2C2=CCCCC2)[C@@H](CO)N1S(=O)(=O)c1cccc(F)c1`, the inhibition is -3.37% (inactive).
For `COC(=O)N(C)C[C@@H]1OCc2cnnn2CCCC(=O)N([C@@H](C)CO)C[C@@H]1C` the value was 0.525% (inactive) and 0.31% (inactive); for `N#Cc1ccc(-c2ccc([C@@H]3[C@@H](CO)N4C(=O)CNC[C@H]34)cc2)cc1`, 14.7% (inactive).
Turning to `N#Cc1cccc(-c2ccc(C3[C@H]4CNC[C@@H]3N4Cc3cncnc3)cc2)c1` (stereo partly specified), the inhibition is -10.4% (inactive).
The same measure for `OC[C@H]1[C@H](c2ccc(-c3cccnc3)cc2)[C@H]2CN(Cc3ccccn3)CCCCN21`: -13.2% (inactive); for `COCC(=O)Nc1ccc2c(c1)OC[C@H](C)N(Cc1ccccc1OC)C[C@@H](C)[C@@H](OC)CN(C)C2=O`: 5.08% (inactive).
Take `OC[C@H]1[C@@H](c2ccc(/C=C/c3ccccc3)cc2)[C@H]2CN(Cc3cccnc3)CCCCN21`: the inhibition was 57.1% (active).
On to `NCCCCCC(=O)N/N=C/c1ccc2nccnc2c1`, for which the inhibition was 87.9% (active).
Consider `O=C(C[C@H]1C=C[C@@H](NC(=O)C2CC2)[C@H](CO)O1)NCC1CC1`, for which the inhibition was 2.9% (inactive).
The same measure for `O=C1CCC(C(=O)OCC(=O)Nc2ccc(OC(F)F)cc2)=NN1`: 54.8% (active); for `C[C@@H]1CCCCO[C@H](CN(C)Cc2ccc(C(F)(F)F)cc2)[C@H](C)CN([C@H](C)CO)C(=O)c2cc(NC(=O)Nc3ccc(F)cc3)ccc2O1`: -10% (inactive); for `C[C@H]1CCCCO[C@H](CN(C)S(=O)(=O)c2ccc(F)cc2)[C@@H](C)CN([C@@H](C)CO)C(=O)c2cc(NS(=O)(=O)c3cn(C)cn3)ccc2O1`: -9.68% (inactive).
Regarding `Cc1ccc(-c2ccc3c(c2)O[C@H](CN(C)C)[C@@H](C)CN([C@@H](C)CO)S3(=O)=O)cc1`, the inhibition was 19.5% (inactive).
The same measure for `O=C(Nc1ccccc1)N[C@H]1CC[C@H](CCNC(=O)c2ccccc2F)O[C@H]1CO`: -10.3% (inactive).
The same measure for `CN1CCN(c2nc(Nc3ccc(O)cc3)nc3ccccc23)CC1`: 72.4% (active).
The same measure for `CSc1ccccc1NC(=O)COC(=O)CCCOc1ccc(C)cc1`: -13.4% (inactive); for `COc1ccccc1CNC(=O)Cn1cc2c(n1)CCCC2`: -14% (inactive); for `O=C(C1CCCC1)N1[C@H](CO)[C@H]2c3ccccc3N(S(=O)(=O)c3ccccc3)C[C@H]21`: -8.44% (inactive).
Consider `Cc1cccc(N(C)C(=O)c2cc3c(=O)[nH]c4ccc(C)cc4c3s2)c1`, for which the inhibition is -6.65% (inactive).
For `Cc1noc(C)c1NC(=O)Nc1cccc2c1O[C@@H](CN(C)C(=O)Nc1ccc(C(F)(F)F)cc1)[C@@H](C)CN([C@@H](C)CO)C2=O` the value was -2.22% (inactive); for `CO[C@@H]1CN(C)C(=O)c2ccc(NC(=O)C3CC3)cc2OC[C@@H](C)N(Cc2ccncc2)C[C@@H]1C`, 17% (inactive); for `CN1CCN(CCCNC(=O)c2ccc(/C=C3\Oc4ccccc4N(Cc4ccc(Cl)cc4)C3=O)cc2)CC1`, 94.8% (active).
The same measure for `C[C@@H]1CN([C@H](C)CO)C(=O)c2cccc(NC(=O)Nc3ccc4c(c3)OCO4)c2O[C@H]1CN(C)S(=O)(=O)c1ccc(Cl)cc1`: -13.7% (inactive); for `CNC(=O)c1cccc2nc3ccccc3nc12`: 2.55% (inactive); for `CCCC#Cc1ccc([C@H]2[C@@H](CO)N3CCCCN(C(=O)c4ccc5c(c4)OCO5)C[C@@H]23)cc1`: -42.9% (inactive).
On to `CC1CN(c2nc(Nc3ccccc3)nc(N)c2[N+](=O)[O-])CC(C)O1` (stereo unspecified), for which the inhibition is -8.87% (inactive).
For `CCN(CC)CCC(c1cc(OC)c(OC)c(OC)c1)c1c(OC)cc(OC)c2c(-c3ccccc3)cc(=O)oc12` (stereo unspecified) the value was 46.3% (inactive); for `CCCN(C)C[C@@H]1Oc2ncc(-c3cccc(C(=O)N(C)C)c3)cc2C(=O)N([C@H](C)CO)C[C@@H]1C`, -4.17% (inactive); for `Oc1ccc(N=Cc2sc3ccccc3c2Cl)cc1`, 55.8% (active).
In the case of `CCN(CC)CCN(C(=O)c1ccc(N2C(=O)CCC2=O)cc1)c1nc2cc3c(cc2s1)OCO3`, the inhibition is 40.8% (inactive).
In the case of `C[C@@H]1CN([C@@H](C)CO)C(=O)Cc2cc(NC(=O)CCCN(C)C)ccc2O[C@@H]1CN(C)Cc1ccc(-c2ccccc2)cc1`, the inhibition is 86.8% (active).
For `CO[C@@H]1CN(C)C(=O)c2cc(NC(=O)Nc3cc(F)ccc3F)ccc2OC[C@H](C)N(C)C[C@@H]1C`, the inhibition was 22.6% (inactive).
For `C[C@@H]1CN([C@H](C)CO)C(=O)c2cc(-c3ccc(C#N)cc3)cnc2O[C@@H]1CN(C)C(=O)Nc1ccccc1` the value was 4.39% (inactive); for `COc1cccc(S(=O)(=O)Nc2ccc3c(c2)[C@@H]2C[C@@H](CC(=O)NCc4ccc(Cl)cc4)O[C@H](CO)[C@@H]2O3)c1`, 10.3% (inactive).
For `COc1cccc(CN2[C@H](CO)[C@@H]3c4ccccc4N(C(=O)c4ccncc4)C[C@@H]32)c1` the value was -8.72% (inactive).
